Data reported in PubChem BioAssay.
Active and inactive are the calls of the source. Unless noted, how the calls were made is not given here.

Experiments:
[1] = tested on: Wnt5a (protein binding on small-molecule microarray); assay: Wnt5a binders on small-molecule microarray, primary screen, biophysical, 635/667 nm fluorescence (AID 1142); conditions: 635 nm fluorescence, higher = more signal;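 further: fluorescence read at 667 nm with signal to noise per printed feature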
[2] = cell viability in Huh7 cells, primary screen, cytotoxicity control for HCV replication inhibitor project, CellTiter-Glo luminescence, basal, 48 h (AID 1143); conditions: Huh7 HCV replicon, higher = more signal, called active from +8 up or from −8 down;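 further: Huh7 hepatoma cells carrying a hepatitis C replication reporter with no stimulus; test concentration not given here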
[3] = P. aeruginosa biofilm formation inhibitors, primary screen, PAO1 strain, BacTiter-Glo luminescence, LB-PBS (AID 1144); conditions: 12 h, higher = more signal
[4] = CREB reporter modulators without forskolin, primary screen, cell-based, PC12, CRE-LacZ reporter, unstimulated (AID 1145); conditions: no forskolin, luminescence, 4.5 h, higher = more signal, called active from +8 up or from −8 down
[5] = CREB reporter modulators under forskolin, primary screen, cell-based, PC12, CRE-LacZ reporter, forskolin-stimulated (AID 1146); conditions: luminescence, 4.5 h, higher = more signal, called active from +8 up or from −8 down;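 further: PC12 cells with 6xCRE LacZ reporter stimulated by forskolin 10 µM; beta-galactosidase reporter signal reflecting CREB driven transcription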
[6] = molecular target: Streptavidin (Streptomyces avidinii) (UniProt P22629); assay: streptavidin binders on small-molecule microarray, primary screen, artefact control for SMM compound annotation, biophysical, 635/667 nm fluorescence (AID 1147); conditions: streptavidin binding, higher = more signal;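 further: signal reflects streptavidin binding to arrayed compounds as a control protein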
[7] = small-molecule binders of probe aInhba, primary screen, biochemical, small-molecule microarray, 635/667 nm fluorescence (AID 1148); conditions: higher = more signal;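 further: score merges 667nm spot fluorescence with signal-to-noise for antibody binding to printed compounds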
[8] = molecular target: Torsin-1A (Homo sapiens) (UniProt O14656); assay: torsin A binders from cell lysate, primary screen, small-molecule microarray, wild-type, 635/667 nm (AID 1149); conditions: COS7 hTOR1A-WT lysate, 635 nm fluorescence, higher = more signal
[9] = molecular target: Torsin-1A (Homo sapiens) (UniProt O14656); assay: small-molecule binders of mutant TOR1A in lysate, primary screen, cell lysate, small-molecule microarray, COS7 lysate, 635/667 nm fluorescence (AID 1150); conditions: COS7 hTOR1A mutant lysate, 635 nm fluorescence, higher = more signal;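 further: score pools 667 nm emission and signal to noise measuring lysate protein binding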
[10] = tested on: Sonic hedgehog protein (Shh); assay: small-molecule binders of Shh protein, primary screen, biochemical, small-molecule microarray, 635/667 nm fluorescence (AID 1151); conditions: small-molecule microarray binding, 635 nm fluorescence; higher = more signal;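 further: Shh protein binding to compounds spotted on small-molecule microarray slides; score combines spot fluorescence intensity with signal-to-noise across triplicate slides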
[11] = E. coli DRC41 culture turbidity changes, primary screen, E. coli filamentation inducer project, strain DRC41, OD650, 48 h (AID 1152);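 further: E. coli MC1000 strain DRC41 lacking acrAB efflux pump and sulA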; conditions: E. coli DRC41 (acrAB sulA), higher = more signal, called active from +8 up or from −8 down
[12] = small-molecule binders of probe aLefty1, primary screen, biochemical, small-molecule microarray, 635/667 nm fluorescence (AID 1153); conditions: higher = more signal;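 further: score merges spot fluorescence with signal-to-noise ratio from the scanned slide images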
[13] = PSAC antagonists in infected red cells, primary screen, cell-based, P. falciparum Indochina, OD700, 1 h (AID 1154); conditions: P. falciparum Indochina infected RBC osmotic lysis, higher = more signal, called active from +8 up or from −8 down
[14] = PSAC antagonists in infected red cells, primary screen, cell-based, P. falciparum Indochina, OD700, 2 h (AID 1155);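 further: lysis reports solute entry through the parasite surface anion channel PSAC; channel blockers reduce lysis of infected cells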; conditions: P. falciparum Indochina infected erythrocytes, osmotic lysis OD700; higher = more signal, called active from +8 up or from −8 down
[15] = osmotic lysis modulators in infected erythrocytes, primary screen, PSAC antagonist project, cell-based, P. falciparum Indochina, OD700, 3 h (AID 1156); conditions: higher = more signal, called active from +8 up or from −8 down
[16] = PSAC antagonists in infected red cells, primary screen, cell-based, P. falciparum Indochina, OD700, 18 h (AID 1157); conditions: P. falciparum Indochina infected erythrocytes, osmotic lysis OD700, 18 h; higher = more signal, called active from +8 up or from −8 down
[17] = modulators of S6 phosphorylation in cells, primary screen, cell-based, A549, cytoblot, luminescence, serum-stimulated (AID 1158); conditions: A549 phospho-S6 cytoblot, 5 h, higher = more signal;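 further: serum-stimulated A549 lung adenocarcinoma cells; signal is phosphorylated S6 detected by cytoblot immunostaining with HRP secondary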
[18] = molecular target: NADPH oxidase 2 (Homo sapiens) (UniProt P04839); assay: NOX2-dependent H2O2 signal modulators, primary screen, NOX inhibitor project, cell-based, HEK293-NOX2, PMA-stimulated, Amplex Red fluorescence (AID 1159); conditions: 45 min, higher = more signal, called active from +8 up or from −8 down; further: test concentration not given here
[19] = molecular target: NADPH oxidase 4 (Homo sapiens) (UniProt Q9NPH5); assay: NOX4-dependent H2O2 signal modulators, primary screen, NOX inhibitor project, cell-based, HEK293-NOX4, tetracycline-induced, Amplex Red fluorescence (AID 1160); conditions: 45 min, higher = more signal, called active from +8 up or from −8 down
[20] = molecular target: NADPH oxidase 5 (Homo sapiens) (UniProt Q96PH1); assay: NOX5-dependent H2O2 signal modulators, primary screen, NOX inhibitor project, cell-based, HEK293-NOX5, Amplex Red fluorescence (AID 1161); conditions: HEK293-NOX5, ionomycin, 45 min, higher = more signal
Sequence of NADPH oxidase 5 (Homo sapiens) (Q96PH1 whole entry, looked up): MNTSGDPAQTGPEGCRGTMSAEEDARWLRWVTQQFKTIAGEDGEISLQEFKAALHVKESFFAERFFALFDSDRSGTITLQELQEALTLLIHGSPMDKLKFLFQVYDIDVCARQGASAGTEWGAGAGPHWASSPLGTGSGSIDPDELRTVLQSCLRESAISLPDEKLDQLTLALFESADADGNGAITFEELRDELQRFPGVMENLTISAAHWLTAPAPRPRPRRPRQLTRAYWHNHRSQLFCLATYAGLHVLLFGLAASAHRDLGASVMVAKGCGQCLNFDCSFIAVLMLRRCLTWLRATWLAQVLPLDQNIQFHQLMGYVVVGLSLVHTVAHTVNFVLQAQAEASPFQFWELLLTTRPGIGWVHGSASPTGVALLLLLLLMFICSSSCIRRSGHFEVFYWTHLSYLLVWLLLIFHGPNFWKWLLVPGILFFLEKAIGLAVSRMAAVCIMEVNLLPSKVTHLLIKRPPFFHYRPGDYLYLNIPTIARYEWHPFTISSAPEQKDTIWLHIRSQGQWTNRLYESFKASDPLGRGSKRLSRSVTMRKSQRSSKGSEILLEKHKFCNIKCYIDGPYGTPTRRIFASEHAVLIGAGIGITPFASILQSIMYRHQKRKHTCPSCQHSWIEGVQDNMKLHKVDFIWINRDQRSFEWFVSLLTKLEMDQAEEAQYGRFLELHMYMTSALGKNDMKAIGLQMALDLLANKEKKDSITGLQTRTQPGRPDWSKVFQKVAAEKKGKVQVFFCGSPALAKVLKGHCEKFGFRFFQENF

Sequence of NADPH oxidase 4 (Homo sapiens) (Q9NPH5 whole entry, looked up): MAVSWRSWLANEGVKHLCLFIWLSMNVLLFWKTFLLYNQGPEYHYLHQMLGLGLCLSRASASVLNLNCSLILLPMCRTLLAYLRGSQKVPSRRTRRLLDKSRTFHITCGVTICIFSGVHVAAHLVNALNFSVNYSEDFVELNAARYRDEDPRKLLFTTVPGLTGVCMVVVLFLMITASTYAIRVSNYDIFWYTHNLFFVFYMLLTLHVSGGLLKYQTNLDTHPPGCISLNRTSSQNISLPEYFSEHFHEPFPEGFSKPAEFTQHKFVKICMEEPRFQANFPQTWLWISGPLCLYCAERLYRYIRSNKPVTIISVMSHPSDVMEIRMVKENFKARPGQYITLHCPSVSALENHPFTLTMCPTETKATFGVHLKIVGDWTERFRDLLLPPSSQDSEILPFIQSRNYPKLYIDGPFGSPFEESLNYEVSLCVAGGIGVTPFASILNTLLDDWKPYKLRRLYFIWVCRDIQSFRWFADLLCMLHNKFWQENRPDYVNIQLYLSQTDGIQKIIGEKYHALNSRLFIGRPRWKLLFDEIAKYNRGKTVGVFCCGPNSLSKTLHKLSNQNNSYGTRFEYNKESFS
Sequence of NADPH oxidase 2 (Homo sapiens) (P04839 whole entry, looked up): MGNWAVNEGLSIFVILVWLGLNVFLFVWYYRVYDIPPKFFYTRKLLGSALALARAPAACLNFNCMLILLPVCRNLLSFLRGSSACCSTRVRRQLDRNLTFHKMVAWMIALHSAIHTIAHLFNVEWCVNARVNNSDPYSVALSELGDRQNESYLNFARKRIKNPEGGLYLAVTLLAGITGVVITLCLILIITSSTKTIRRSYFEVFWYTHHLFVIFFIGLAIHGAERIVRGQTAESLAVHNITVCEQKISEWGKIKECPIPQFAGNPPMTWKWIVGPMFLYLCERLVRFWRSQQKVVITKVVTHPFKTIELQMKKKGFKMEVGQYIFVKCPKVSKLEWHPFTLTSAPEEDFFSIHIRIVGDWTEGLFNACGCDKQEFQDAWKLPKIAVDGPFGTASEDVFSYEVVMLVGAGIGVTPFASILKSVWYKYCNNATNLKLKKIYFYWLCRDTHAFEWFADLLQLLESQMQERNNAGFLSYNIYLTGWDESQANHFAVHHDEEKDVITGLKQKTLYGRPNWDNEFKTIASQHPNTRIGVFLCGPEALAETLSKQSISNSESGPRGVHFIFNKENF
Sequence of Torsin-1A (Homo sapiens) (O14656 whole entry, looked up): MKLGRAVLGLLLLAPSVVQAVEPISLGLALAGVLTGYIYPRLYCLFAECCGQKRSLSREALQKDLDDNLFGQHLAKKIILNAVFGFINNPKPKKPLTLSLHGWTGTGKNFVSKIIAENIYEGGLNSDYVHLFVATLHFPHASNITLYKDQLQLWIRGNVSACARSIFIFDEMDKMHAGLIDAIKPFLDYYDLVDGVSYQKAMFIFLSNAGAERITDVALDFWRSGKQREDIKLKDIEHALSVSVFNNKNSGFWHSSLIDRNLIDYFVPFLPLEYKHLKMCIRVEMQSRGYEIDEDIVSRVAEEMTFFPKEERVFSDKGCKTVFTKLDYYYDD
Sequence of Streptavidin (Streptomyces avidinii) (P22629 whole entry, looked up): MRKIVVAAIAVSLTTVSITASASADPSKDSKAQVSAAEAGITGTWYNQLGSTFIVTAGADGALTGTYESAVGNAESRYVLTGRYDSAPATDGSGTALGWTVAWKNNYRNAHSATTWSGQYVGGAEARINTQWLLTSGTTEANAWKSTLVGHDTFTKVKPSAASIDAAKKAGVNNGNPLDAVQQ

SMILES	composite z-score [1]	z-score [2]	z-score [3]	z-score [4]	z-score [5]	composite z-score [6]	composite z-score [7]	composite z-score [8]	composite z-score [9]	composite z-score [10]	z-score [11]	composite z-score [12]	z-score [13]	z-score [14]	z-score [15]	z-score [16]	z-score [17]	z-score [18]	z-score [19]	z-score [20]
C=CCC(OC(C)=O)[C@@H]1[C@@H](N(Cc2ccc(-c3cccc(C(F)(F)F)c3)o2)C(=O)c2ccc(C)cc2)c2cc(OCCCO)ccc2N1C(=O)Cc1ccc(OC)cc1 (stereo not given in full)	0.058	-0.159 (inactive)	-0.853 (inactive)	-0.477 (inactive)	0.514 (inactive)	-0.109	-0.128	-0.425	0.197	1.53	2.06 (inactive)	0.0934	2.58 (inactive)	0.0001 (inactive)	0.636 (inactive)	0.432 (inactive)	0.194	-1.44 (inactive)	0.641 (inactive)	0.233
CCCCC(=O)N(CCN1CCOCC1)[C@@H]1CC(C(=O)NCCO)=C[C@H](Oc2c(I)cc(CO)cc2OC)[C@H]1O	-0.0408	0.0643 (inactive)	-0.141 (inactive)	1.4 (inactive)	-1.19 (inactive)	-0.0538	-0.253	0.314	-0.0203	0.655	1.4 (inactive)	-0.235	3.89 (inactive)	0.756 (inactive)	0.098 (inactive)	0.133 (inactive)	-0.0612	-0.381 (inactive)	0.577 (inactive)	0.613
CC(C)CCC[C@@H](C)[C@H]1CC[C@@]2(C)C3=C(CC[C@]12C)[C@@]1(C)CC[C@H](OC(=O)c2ccccc2)C(C)(C)C1CC3 (stereo not given in full)	0.0964	-1.16 (inactive)	-1.65 (inactive)	0.581 (inactive)	-0.653 (inactive)	0.18	-0.178	0.316	0.171	0.364	2.94 (inactive)	0.0939	-0.44 (inactive)	-0.47 (inactive)	-0.414 (inactive)	-1.26 (inactive)	1.64	-0.898 (inactive)	0.288 (inactive)	0.465
C=C(C)C1CCC(C(O)C2C=CC3C(=O)N(C)C(=O)C3N2Nc2cc(OC)c(OC)c(OC)c2)CC1 (stereo not given)	0.109	0.454 (inactive)	0.253 (inactive)	0.243 (inactive)	0.516 (inactive)	0.889	0.222	-0.0834	0.44	1.11	-1.67 (inactive)	0.361	0.541 (inactive)	0.61 (inactive)	-0.256 (inactive)	0.901 (inactive)	-0.681	-1.86 (inactive)	-2.78 (inactive)	-2.92
C=C(COC)/C(=C/C[C@H](OC(C)=O)c1cccc(OCCO)c1)c1cnc2ccccc2c1	0.484	-0.184 (inactive)	0.167 (inactive)	3.72 (inactive)	0.298 (inactive)	1.46	0.109	1.24	0.583	2.11	-0.339 (inactive)	0.0999	15.2 (active)	2.65 (inactive)	1.41 (inactive)	0.872 (inactive)	-0.512	0.373 (inactive)	0.228 (inactive)	-0.167
C[C@@]12COC[C@]13C=C(Br)[C@H](C2)[C@@]1(CO1)C3=O	-0.329	0.603 (inactive)	0.708 (inactive)	0.769 (inactive)	1.51 (inactive)	-0.875	-0.0966	-1.76	-0.55	-0.3	-0.745 (inactive)	-0.0003	-0.526 (inactive)	-0.0824 (inactive)	-0.347 (inactive)	-0.161 (inactive)	-0.788	0.51 (inactive)	0.527 (inactive)	0.119
COc1ccc(C(O)C2C=CC3C(=O)N(c4ccccc4)C(=O)C3N2Nc2ccccc2)cc1 (stereo not given)	0.256	-0.0351 (inactive)	-0.0851 (inactive)	0.426 (inactive)	-0.356 (inactive)	0.571	0.105	-0.109	0.692	0.393	-1.04 (inactive)	0.411	10.9 (active)	2.15 (inactive)	0.332 (inactive)	1.27 (inactive)	-1.44	-2.06 (inactive)	-3.23 (inactive)	-2.84
CCOC(=O)C1=C[C@@H](C(C)(C)C)N(S(=O)(=O)c2ccc(C)cc2)[C@H]1c1cccc(Cl)c1	0.37	-4.84 (inactive)	1.52 (inactive)	0.0798 (inactive)	-0.651 (inactive)	1.37	0.18	0.224	0.695	0.163	-1.11 (inactive)	0.522	1.26 (inactive)	1.03 (inactive)	0.223 (inactive)	0.39 (inactive)	-0.98	-0.789 (inactive)	-0.842 (inactive)	0.196
CN(C)C(=O)[C@]1(CCS(=O)(=O)c2ccccc2)N=C(c2ccc(OCCCO)cc2)O[C@@H]1c1ccccc1	0.995	-2.87 (inactive)	-1.52 (inactive)	1.42 (inactive)	1.1 (inactive)	1.22	0.204	0.957	0.831	-0.707	0.0024 (inactive)	-0.0072	30.8 (active)	25.7 (active)	2.91 (inactive)	6.06 (inactive)	0.0637	-0.461 (inactive)	1.52 (inactive)	-2.3
